# Records with an inconclusive call do not appear. Values without a mark were called inactive. Calls of active or inactive are those of the source. Calls come from the whole dose curve; as a rule, active = well fitted cell-killing curve with a large enough effect; inconclusive = small, poorly fitted or top-dose-only effect, or effect the other way; inactive = no such curve, though single readings can be large or run the other way.
# Assay: Quantitative High-Throughput drug screen in 47 multiple myeloma cell lines against the NCATS MIPE library collection: L363_DSMZ cell viability assay (AID 1918984); note: nearly all actives have a fitted effect of over 40% in size
# Settings: L363 myeloma viability, CellTiter-Glo ATP luminescence, 48 h; series mostly up to 45.8 µM; viability (% of control): at the top concentration
# From the text: PI: Beverly A. Mock Ph.D.
# Laboratory of Cancer Biology and Genetics,
# Center for Cancer Research, National Cancer Institute,
# National Institute of Health, Bethesda, Maryland
# Drug resistance and disease progression are common in multiple myeloma (MM) patients, underscoring the need for new therapeutic combinations. […] We hypothesized that effective combinations would reduce MYC expression and enhance p16 activity. […] These preclinical data identify potentially useful drug combinations for evaluation in drug-resistant MM and reveal potential mechanisms of combined drug sensitivity.
# Described herein is the primary MIPE qHTS used to cherrypick compounds. Validated compounds were then further tested for potential synergistic activiy.
# [1] Peat TJ, Gaikwad SM, Dubois W, Gyabaah-Kessie N, Zhang S, Gorjifard S, Phyo Z, Andres M, Hughitt VK, Simpson RM, Miller MA, Girvin AT, Taylor A, Williams D, D'Antonio N, Zhang Y, Rajagopalan A, Flietner E, Wilson K, Zhang X, Shinn P, Klumpp-Thomas C, McKnight C, Itkin Z, Chen L, Kazandijian D, Zhang J, Michalowski AM, Simmons JK, Keats J, Thomas CJ, Mock BA. Drug combinations identified by high-throughput screening promote cell cycle transition and upregulate Smad pathways in myeloma. Cancer Lett. 2023 Aug 1;568:216284. doi: 10.1016/j.canlet.2023.216284. Epub 2023 Jun 24. PMID: 37356470; PMCID: PMC10408729.
# SEQUENCE No. (e.g., 1, 2, 3, etc.); […] (e.g., Cells, Incubation, Reagent, etc.); VALUE and DESCRIPTION.
# 1; Cells; 5 uL; white, solid bottom 1536-well Greiner assay plate.
# 2; Compounds; 23 nL; Kalypsis pin tool (Wako USA) equipped with a 1536-well pin head to transfer to the assay plates.
# 3; Incubation; 48 hours; 37C incubation.
# 4; Reagent;5uL; CellTiter Glo (Promega).
# 5; Detector; 425V; Luminescence; Viewlux PerkinElmer.
# NOTES (numbers refer to Sequence numbers above)
# 1. The cell-based screening methods employed in this study were like those previously published. Briefly, the corresponding myeloma cell lines were screened in 1,536-well plates with 500 cells, 5-uL per well for inhibition of cell viability (assessed by measuring ATP levels with CellTiterGlo).
# 2. NCATS MIPE 4.0 library of approved and investigational drugs were added using the Kalypsis pin tool. Wells treated with DMSO only for 100% viability and media only for 0% viability were used as controls.
# 3. The assay plates were covered and incubated for 48 hours in a 37C, 5% CO2 incubator with controlled humidity.
# 4. After 48 hours, CellTilter-GloTM luminescent substrate mix (Promega) reagent was added to the assay plate and plates we incubated for 5 min at room temperature.
# 5. Signal was measured as median relative luminescence units on a ViewLux (PerkinElmer) multiplate reader.
# [1] Heske CM, Davis MI, Baumgart JT, Wilson K, Gormally MV, Chen L, Zhang X, Ceribelli M, Duveau DY, Guha R, Ferrer M, Arnaldez FI, Ji J, Tran HL, Zhang Y, Mendoza A, Helman LJ, Thomas CJ. Matrix Screen Identifies Synergistic Combination of PARP Inhibitors and Nicotinamide Phosphoribosyltransferase (NAMPT) Inhibitors in Ewing Sarcoma. Clin Cancer Res. 2017 Dec 1;23(23):7301-7311. doi: 10.1158/1078-0432.CCR-17-1121. Epub 2017 Sep 12. PMID: 28899971; PMCID: PMC6636827.
# Potency is the fitted concentration of half-maximal effect.
Compound,Potency,viability (% of control)
C=CC(=O)Nc1cccc(Oc2nc(Nc3ccc(N4CCN(C)CC4)cc3)ncc2Cl)c1,5260 nM (active),
Cc1cnc(Nc2ccc(F)cc2Cl)nc1-c1c[nH]c(C(=O)N[C@H](CO)c2cccc(Cl)c2)c1,1320 nM (active),
COc1cc(Nc2ncc(F)c(Nc3ccc4c(n3)N(COP(=O)(O)O)C(=O)C(C)(C)O4)n2)cc(OC)c1OC,2350 nM (active),
COC(=O)[C@]12CCC(C)(C)C[C@@H]1[C@@H]1C(=O)C=C3[C@@]4(C)C=C(C#N)C(=O)C(C)(C)[C@@H]4CC[C@@]3(C)[C@]1(C)CC2,526 nM (active),
O=C(Nc1ncc(-c2cc(C(F)F)nn2-c2c(Cl)cccc2Cl)s1)C1CC1,235 nM (active),
COc1ccc(-n2nc(C(N)=O)c3c2C(=O)N(c2ccc(N4CCCCC4=O)cc2)CC3)cc1,,105%
CC1(C)OC2=C(C(=O)c3ccccc3C2=O)[C@H](NCc2ccccc2)[C@H]1O,2090 nM (active),
CC(C)c1cnn2c(NCc3ccccc3)cc(N[C@@H](CO)[C@H](O)CO)nc12,148 nM (active),
O=c1[nH]c(=O)n(C2CCCO2)cc1F (stereo not given),,101% [at 92.2 µM]
OCc1ccc(-c2ccc(-c3ccc(CO)s3)o2)s1,,109%
Cc1cc(Nc2cc(NC(=O)c3c(Cl)cccc3Cl)ccn2)nc(N)n1,1660 nM (active),
N#Cc1c(O)c2c(-c3ccc(-c4ccccc4O)cc3)csc2[nH]c1=O,,119%
C[C@@H](Oc1cc(-c2cnn(C3CCNCC3)c2)cnc1N)c1c(Cl)ccc(F)c1Cl,4690 nM (active),
Cc1cc(N2CCOCC2)cc2[nH]c(-c3c(NC[C@@H](O)c4cccc(Cl)c4)cc[nH]c3=O)nc12,148 nM (active),
CC(NCc1ccc2c(c1)nc(NC(=O)c1ccc(-c3cn[nH]c3)s1)n2CC(C)(C)O)C(C)(C)C (stereo not given),105 nM (active),
O=C(O)Cn1nnc(-c2cc(N3CCC(Oc4cc(F)ccc4Br)CC3)no2)n1,,87.1%
C[C@@H](Oc1cc(-n2cnc3ccc(CN4CCN(C)CC4)cc32)sc1C(N)=O)c1ccccc1C(F)(F)F,11.8 nM (active),
CN1c2cc(O)c(N=NC(N)=O)cc2CC1S(=O)(=O)O (stereo not given),,74.9%
COc1cccc2c(NCc3ccccc3)nc(-n3c(N)nc4ccccc43)nc12,1320 nM (active),
Cc1ccc(-c2ncn(-c3ccc(Nc4nccc(-c5cccc(N6CCOCC6)c5)n4)cc3)n2)cn1,74.3 nM (active),

Compound,Potency,viability (% of control)
O=C(O)c1ccc2cc(-c3ccc(O)c(C45CC6CC(CC(C6)C4)C5)c3)ccc2c1,833 nM (active),
CC(C)c1noc(N2CCC(COc3ccc(-c4ccc(S(C)(=O)=O)cc4)nc3)CC2)n1,,109%
CCC(=C(c1ccccc1)c1ccc(OCCN(C)C)cc1)c1ccccc1,20900 nM (active),
CC[C@@H]1C(=O)N(C)c2cnc(Nc3ccc(C(=O)NC4CCC(N5CCN(CC6CC6)CC5)CC4)cc3OC)nc2N1C(C)C (stereo not given in full),14.8 nM (active),
COc1ccc(C(=O)CC2(O)C(=O)Nc3c(Cl)ccc(Cl)c32)cc1 (stereo not given),1660 nM (active),
CC(C)c1cc(C(=O)N2Cc3ccc(CN4CCN(C)CC4)cc3C2)c(O)cc1O,59 nM (active),
CCN1CCN(Cc2ccc(-c3cc4c(N[C@H](C)c5ccccc5)ncnc4[nH]3)cc2)CC1,23.5 nM (active),
Cc1ccc2nc(NC(=O)CSc3nc4c(c(=O)n3-c3ccccc3)SCC4)sc2c1,11800 nM (active),
CC1(C)CC(=O)c2c(C(F)(F)F)nn(-c3ccc(C(N)=O)c(NC4CCC(OC(=O)CN)CC4)c3)c2C1 (stereo not given),83.3 nM (active),
CN(c1ncccc1CNc1nc(Nc2ccc3c(c2)CC(=O)N3)ncc1C(F)(F)F)S(C)(=O)=O,2640 nM (active),
OCCCNc1cc(-c2ccnc(Nc3cccc(Cl)c3)n2)ccn1,33.2 nM (active),
COc1cc2c(Oc3ccc(-c4cnc(Nc5ccc(F)cc5)n(C)c4=O)cc3F)ccnc2cc1OCCCN1CCOCC1,833 nM (active),
CC(=O)c1c(C)c2cnc(Nc3ccc(N4CCNCC4)cn3)nc2n(C2CCCC2)c1=O,23500 nM (active),
CC[C@@]1(O)C(=O)OCc2c1cc1n(c2=O)Cc2cc3cc(O)ccc3nc2-1,935 nM (active),
Cn1c2ccccc2c2c3c(c4c5ccccc5n(CCC#N)c4c21)CNC3=O,209 nM (active),
Cn1cc(-c2ccncc2)c(-c2ccc(OCc3ccc4ccccc4n3)cc2)n1,2640 nM (active),
CCn1cc(-c2ccnc3[nH]c(-c4cccc(CN(C)C)c4)cc23)c(-c2ccc(NC(=O)N(C)C)cc2)n1,2090 nM (active),
Cc1ccc(NC(=O)C2(c3ccc4c(c3)OC(F)(F)O4)CC2)nc1-c1cccc(C(=O)O)c1,29.6 nM (active),
COc1cc(OC2CCN(C)CC2)ccc1Nc1ncc2c(n1)n(C1CCCC1)c(=O)n2C,7430 nM (active),
Nc1ccccc1NC(=O)c1ccc(CNC(=O)OCc2cccnc2)cc1,418 nM (active),
